Compound activity from PubChem BioAssay.
aDG glyco act – increases alpha dystroglycan glycosylation. Pro5-aDG cells, alpha-DG glycosylation AlphaScreen (IIH6); 0% Pro5, 100% B10-LARGE cell signal. activation, % at 10 µM. 360,000 tested, 0.22% active;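 active = activation of at least 8% versus controls, or a plate z-score of at least 8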;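 also: Pro5 are CHO cells carrying HIG-tagged alpha-DG that lacks glycosylation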
HSP90 inh – HSP90 refolding inhibition in rabbit reticulocyte lysate. luciferase refolding luminescence, 3 h. AID 1789. 290,000 tested, 0.91% active. inhibition, % at 5.6 µM;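 active = inhibition above the screen-wide mean plus 3 SD, computed separately per campaign, cut at about 16% in these data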;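 also: 0% = DMSO wells and 100% = 60 µM geldanamycin wells; inhibitors lower the luminescence because luciferase stays unfolded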
TWEAK Fn14 block – TWEAK-Fn14 signaling inhibition. TWEAK-stimulated Fn14 reporter cells, luciferase luminescence, 8 h. inhibition, % at 10 µM. 360,000 tested, 2% active. AID 1159606; in the data active = inhibition above about 50%
LGR2 inh – blocks bursicon-induced cAMP signaling via Drosophila LGR2 | HEK293 LGR2, CRE-luciferase, bursicon-stimulated, 4 h | inhibition, % at 9.99 µM | 380,000 tested, 0.35% active | AID 720647;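 active = drop in luminescence signal, shown as inhibition above about 50% in the replicate tests, limit read from the data, passing the limit was not always enough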;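 also: agonist challenge used bursicon conditioned medium at about half maximal strength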
TROY NFkB inh – blocks TROY-dependent signaling in reporter cells; Q293 LMP1-TROYcd NF-kB luciferase reporter, 4 h; inhibition, % at 10 µM; 360,000 tested, 0.98% active; AID 1347056;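 active = compounds whose plate-normalised and pattern-corrected inhibition of the luciferase reporter signal at the single screening dose is 50% or more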
LMP1 NFkB inh – Epstein-Barr LMP1 NF-kappaB reporter inhibition. LMP1-induced NF-kappaB luciferase reporter cells, luminescence. inhibition, % at 12.5 µM. 350,000 tested, 0.69% active. AID 504558; in the data active = inhibition above about 41%;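 also: 0% = neutral control wells and 100% = reference inhibitor control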
Active calls of the source: *; · = no result shown. Most compounds without a hit are left out; they make up all but 2.6% or so of the library.

SMILES	aDG glyco act	HSP90 inh	TWEAK Fn14 block	LGR2 inh	TROY NFkB inh	LMP1 NFkB inh
CCCCOc1ccc(NC(=O)c2cc(F)c(F)cc2Cl)cc1	0.1	-2.2	-24.7	-19.1	-51.4	-10.7
COc1ccc(-c2ccc3c(c2)S(=O)(=O)c2cccc(C(=O)NCc4cc(C)oc4C(F)(F)F)c2C3=O)cc1OC	1.1	·	-49.1	·	-2.9	86.1*
CC(=O)N(CC(C)C)C[C@@H]1[C@H](c2ccc(C3=CCCC3)cc2)[C@H](CO)N1C(C)=O	·	·	·	-5.7	·	·
COc1cccc2c1C(=O)c1c(O)c3c(c(O)c1C2=O)CC(O)(C(C)=O)CC3OC1CC(O)C(O)C(C)O1 (stereo not drawn)	-0.5	·	-173.4	·	-88.9	31.4
COC(=O)c1cc(=O)nc(NN=C2c3ccccc3-c3ccccc32)s1	-0.4	·	60.7*	3.0	16.2	·
CC(=O)c1cccc(NC(=O)c2cccc3c(-c4cccc(C(N)=O)c4)coc23)c1	0.2	·	83.3*	-10.9	63.8*	·
CCN1[C@@H]2c3ccc(-c4ccc(F)cc4)c(=O)n3C[C@@H]2[C@@H](CO)[C@@H]1C(=O)OC	·	·	·	1.8	·	·
Cc1nc(C)n(C(C)CNC(=O)c2ccco2)n1 (stereo not drawn)	0.0	1.2	8.5	-6.4	-13.4	44.6*
Cc1sc2ncnc(N3CCC(C(=O)Nc4ccc(Br)cc4Br)CC3)c2c1C	0.4	·	33.0	-2.8	56.0*	10.8
O=C(O)CN1C(=O)/C(=C\c2ccccc2OCc2ccc(Cl)cc2Cl)SC1=S	-0.1	4.6	97.5*	-11.7	79.9*	44.1*
NCCOc1ccccc1-c1ccccc1	0.0	-0.9	24.6	·	0.5	-2.8
O=[N+]([O-])c1cc(Cl)ccc1Sc1ccccn1	0.0	5.1	-3.1	·	-2.3	8.1
Cc1ccc(-c2ccnc3c(Cl)c(C)nn23)cc1	0.0	3.1	-3.9	1.5	-16.5	-7.7
CCOC(=O)c1sc(NC(=O)c2ccc(S(=O)(=O)N3CCOCC3)cc2)nc1-c1ccccc1	-0.1	0.1	64.8*	-0.3	33.0	-2.3
CO[C@H]1CN(C)C(=O)c2cc(NC(C)=O)ccc2OC[C@H](C)N(CCC(F)(F)F)C[C@@H]1C	·	·	·	15.4	·	·
CC(C)CN=C(NS(=O)(=O)c1ccccc1)C(Cl)(Cl)Cl	-0.2	-5.5	98.6*	94.0*	51.0*	18.8
C[C@H](CO)N1C[C@H](C)[C@H](CN(C)S(=O)(=O)c2ccc(F)cc2)Oc2ccc(NC(=O)NC3CCCCC3)cc2CC1=O	·	·	·	9.0	·	·
CN(C)c1ccc(/C=N\Nc2ccccn2)cc1	0.2	-3.4	13.0	-25.5	-22.1	-35.5
O=C1c2ccccc2C(Nc2ccc(Cl)cc2)N1CCN1CCOCC1 (stereo not drawn)	0.0	0.3	1.4	17.0	-9.6	82.9*
Cn1cc(S(=O)(=O)N2CCN(C(=O)c3ccco3)CC2)c(=O)n(C)c1=O	-0.2	-2.2	5.7	0.9	-5.2	87.5*
O=C(COC(=O)C1CC(=O)N(c2ccc3c(c2)OCCO3)C1)Nc1ccc2c(c1)CCC2 (stereo not drawn)	-0.3	2.4	64.9*	-1.3	10.3	-2.3
COc1cccc(S(=O)(=O)N2C[C@@H]3N[C@H](C2)C3c2ccc(-c3ccc(C(=O)N(C)C)cc3)cc2)c1 (stereo partly drawn)	·	·	·	17.5	·	·
COc1cccc(-c2cnc(C(O)c3ccccc3)[nH]2)c1 (stereo not drawn)	0.2	·	63.3*	·	56.7*	·
O=C(Nc1cc(F)ccc1F)N1CCCCN2[C@H](C1)[C@@H](c1ccc(-c3ccccc3)cc1)[C@@H]2CO	·	·	·	13.1	·	·
CC(=O)N1N=C(c2ccc(Cl)cc2)CC1c1ccc([N+](=O)[O-])cc1 (stereo not drawn)	0.2	-1.6	79.8*	-15.0	-15.0	-16.9
COc1ccc(C2=Nn3c(nnc3-c3ccccc3Cl)SC2)cc1OCC1CC1	-0.1	·	32.4	15.3	60.7*	12.2
COc1ccc(CN(C)C[C@@H]2OCCCC[C@H](C)Oc3ccc(NC(=O)CCCN(C)C)cc3C(=O)N([C@H](C)CO)C[C@@H]2C)cc1	·	·	·	-12.7	·	·
COC(=O)[C@@H]1[C@@H](CO)[C@@H]2Cn3c(ccc(-c4ccccc4)c3=O)[C@@H]2N1CC1CCCCC1	·	·	·	-0.2	·	·
